Laboratory results as given in PubChem BioAssay.
Activity calls are given as the source filed them.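 The calls were made as follows, unless noted: active = compound that reduces growth-factor-driven endothelial tube area in a mixed cell culture, no cutoff stated; inactive = the rest.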

Columns and labels:
[1] = Wnt pathway potentiators raising nuclear beta-catenin – imaging, WNT3A-conditioned medium, mouse C2C12, NPC library, primary screen (AID 1117326; in the data active = nuclear beta-catenin stimulation mostly above about 4.2%, no sharp cut-off; inactive = mostly below about 10%; also: reference of the scale not given here); conditions: stronger effect = higher value
[2] = stimulators of insulin release from INS-1E, primary screen, cell-based, 5 mM glucose, NPC library (AID 1117329;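 active = compound raises insulin release from rat beta cells at 5 mM glucose, no numeric limit stated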; also: reference of the scale not given here); conditions: rat INS-1E insulin secretion, at 10 µM, stronger effect = higher value
[3] = growth inhibition of GSK3B-pretreated HCT116 cells – cell-based, CellTiter-Glo, 0.2 to 20 µM (AID 1117336;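 active = compounds lowering colon cancer cell viability after pretreatment blocking the GSK3B kinase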); conditions: HCT116 viability after GSK3B inhibitor, at 20 µM, stronger effect = higher value
[4] = inhibition of endothelial tube formation, primary screen, imaging, VEGF stimulated, CD31 staining, tube area, NPC library (AID 1117340); conditions: VEGF-stimulated ADSC/ECFC co-culture, at 10 µM, stronger effect = higher value
[5] = GLP1 release stimulators, primary, NCI-H716, NPC library (AID 1117341;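 active = compound raises GLP1 secretion from the human gut endocrine cells, with no numeric limit stated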; also: reference of the scale not given here); conditions: NCI-H716 cells, at 10 µM, stronger effect = higher value
[6] = HCT116 colon cancer cell growth inhibition, primary screen, CellTiter-Glo luminescence, NPC library (AID 1117342;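 active = compounds that lower survival of HCT116 colon cancer cells in the luminescence readout, no numeric limit stated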); conditions: at 20 µM (top of the series)
[7] = reduced SW480 viability measured with CellTiter-Glo, NPC library, primary (AID 1117343;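 active = compounds that lower viability of the colon cancer cells in the luminescence readout, with no numeric limit stated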); conditions: CellTiter-Glo luminescence; at 20 µM (top of the series)
[8] = NPC library primary testing for decreased DLD-1 cell viability via CellTiter-Glo (AID 1117346;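 active = compounds that lower survival of DLD-1 colon cancer cells in the luminescence readout, no cutoff given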); conditions: DLD-1 viability, CellTiter-Glo luminescence; at 20 µM (top of the series)
[9] = target: 6-phosphogluconate dehydrogenase, decarboxylating (Homo sapiens) (UniProt P52209); assay: inhibition of human phosphogluconate dehydrogenase – biochemical, recombinant enzyme, NADPH absorbance, primary screen (AID 1159550;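 active = at least 20% inhibition of 6-phosphogluconate dehydrogenase activity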); conditions: recombinant 6PGD, NADPH absorbance 341 nm; at 10 µM; stronger effect = higher value
Sequence of 6-phosphogluconate dehydrogenase, decarboxylating (Homo sapiens) (P52209 whole entry, looked up): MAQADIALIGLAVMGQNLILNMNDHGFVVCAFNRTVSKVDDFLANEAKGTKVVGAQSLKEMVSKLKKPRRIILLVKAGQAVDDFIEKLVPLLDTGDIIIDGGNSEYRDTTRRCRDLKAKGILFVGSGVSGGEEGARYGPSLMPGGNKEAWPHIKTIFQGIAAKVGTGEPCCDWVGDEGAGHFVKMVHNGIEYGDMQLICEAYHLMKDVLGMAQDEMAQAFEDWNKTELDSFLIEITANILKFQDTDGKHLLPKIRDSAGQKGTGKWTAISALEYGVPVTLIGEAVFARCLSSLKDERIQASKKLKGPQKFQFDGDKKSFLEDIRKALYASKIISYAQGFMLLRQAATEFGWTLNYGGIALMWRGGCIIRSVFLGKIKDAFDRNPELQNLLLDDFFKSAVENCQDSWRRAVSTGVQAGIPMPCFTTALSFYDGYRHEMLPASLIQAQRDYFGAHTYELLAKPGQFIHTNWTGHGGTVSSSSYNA

C[C@@H]1C[C@H]2[C@@H]3CCC4=CC(=O)C=C[C@]4(C)[C@@]3(F)[C@@H](O)C[C@]2(C)[C@@]1(O)C(=O)COP(=O)(O)O
0.8%: nuclear beta-catenin stimulation ([1]; stimulation, at 2 µM)
inactive: nuclear beta-catenin stimulation ([1]; at 10 µM) 1.2% | insulin secretion stimulation [2] -6.4% | viability decrease [3] -4.3% | tube area decrease [4] 0.7% | GLP1 secretion stimulation [5] -2.2% | inhibition of viability [6] 2.57% | viability decrease (inhibition) [7] 24.1% | viability decrease (inhibition) [8] -4.8% | inhibition [9] -4.39%

Cc1c(Cl)cccc1Nc1ccccc1C(=O)O
1.6%: nuclear beta-catenin stimulation ([1]; stimulation, at 2 µM)
inactive: nuclear beta-catenin stimulation ([1]; at 10 µM) 1.9% | insulin secretion stimulation [2] 2.1% | viability decrease [3] -14.5% | tube area decrease [4] -8.8% | GLP1 secretion stimulation [5] 3.6% | inhibition of viability [6] 35.6% | inhibition [9] -12.8%
active: viability decrease (inhibition) [7] 68.1% | viability decrease (inhibition) [8] 93.6%

CCN(CC)CCNc1ccc(CO)c2sc3ccccc3c(=O)c12
1.8%: nuclear beta-catenin stimulation ([1]; stimulation, at 2 µM)
active: nuclear beta-catenin stimulation ([1]; at 10 µM) 63.7% | tube area decrease [4] 76% | inhibition of viability [6] 78.1% | viability decrease (inhibition) [7] 74.7%
inactive: insulin secretion stimulation [2] 0.6% | viability decrease [3] 24.4% | GLP1 secretion stimulation [5] 10.2% | viability decrease (inhibition) [8] 35.6% | inhibition [9] 7.31%

Cc1cc(-c2ccccc2)nnc1NCCN1CCOCC1
inactive: nuclear beta-catenin stimulation ([1]; at 10 µM) 1.4% | insulin secretion stimulation [2] -1.9% | viability decrease [3] -42.6% | tube area decrease [4] 6.8% | GLP1 secretion stimulation [5] 0.4% | inhibition of viability [6] 6.4% | viability decrease (inhibition) [7] 12.4% | viability decrease (inhibition) [8] -6.5% | inhibition [9] 3.56%
0.5%: nuclear beta-catenin stimulation ([1]; stimulation, at 2 µM)

C1CCC(C(CC2CCCCN2)C2CCCCC2)CC1 (stereo not given)
active: viability decrease [3] 101% | inhibition of viability [6] 100% | viability decrease (inhibition) [7] 120% | viability decrease (inhibition) [8] 103%
inactive: nuclear beta-catenin stimulation ([1]; at 10 µM) 22.1% | insulin secretion stimulation [2] 7.6% | tube area decrease [4] 9.8% | GLP1 secretion stimulation [5] 4.9% | inhibition [9] 12.3%
1.1%: nuclear beta-catenin stimulation ([1]; stimulation, at 2 µM)

CCN(CC)CCNC(=O)COc1ccc(OC)cc1
inactive: nuclear beta-catenin stimulation ([1]; at 10 µM) 0.5% | insulin secretion stimulation [2] 1.8% | viability decrease [3] -5.3% | tube area decrease [4] -8.1% | GLP1 secretion stimulation [5] 2.1% | inhibition of viability [6] -18.7% | viability decrease (inhibition) [7] 22.1% | viability decrease (inhibition) [8] -6.15% | inhibition [9] -14.6%
1.9%: nuclear beta-catenin stimulation ([1]; stimulation, at 2 µM)

Cc1ccc2c(Cl)cc(Cl)c(O)c2n1
inactive: nuclear beta-catenin stimulation ([1]; at 10 µM) 0.6% | insulin secretion stimulation [2] -0.8% | viability decrease [3] -3.9% | tube area decrease [4] 9.4% | GLP1 secretion stimulation [5] 2% | inhibition of viability [6] 2.45% | viability decrease (inhibition) [7] 14.8% | viability decrease (inhibition) [8] 3.5% | inhibition [9] 6.51%
-1%: nuclear beta-catenin stimulation ([1]; stimulation, at 2 µM)

O=C(CCCN1CCN(c2ccccn2)CC1)c1ccc(F)cc1
-1%: nuclear beta-catenin stimulation ([1]; stimulation, at 2 µM)
active: inhibition of viability [6] 51%
inactive: nuclear beta-catenin stimulation ([1]; at 10 µM) 0.1% | insulin secretion stimulation [2] 7.45% | viability decrease [3] 31.5% | tube area decrease [4] -12.3% | GLP1 secretion stimulation [5] -0.3% | viability decrease (inhibition) [7] 11.4% | viability decrease (inhibition) [8] 20.2% | inhibition [9] 1.29%

COC(=O)Nc1nc2ccc(Sc3ccccc3)cc2[nH]1
33.5%: nuclear beta-catenin stimulation ([1]; stimulation, at 2 µM)
inactive: insulin secretion stimulation [2] 1.1% | inhibition [9] 10.3%
active: nuclear beta-catenin stimulation ([1]; at 10 µM) 56.8% | viability decrease [3] 48% | tube area decrease [4] 103% | GLP1 secretion stimulation [5] 48.3% | inhibition of viability [6] 94.4% | viability decrease (inhibition) [7] 81.8% | viability decrease (inhibition) [8] 45.8%

Cc1cc(=O)n(-c2ccccc2)n1C
inactive: nuclear beta-catenin stimulation ([1]; at 10 µM) 1.1% | insulin secretion stimulation [2] -0.2% | viability decrease [3] -26.3% | tube area decrease [4] -3.4% | GLP1 secretion stimulation [5] 0.4% | inhibition of viability [6] 1.15% | viability decrease (inhibition) [7] 4% | viability decrease (inhibition) [8] -8.2% | inhibition [9] 6.71%
0.3%: nuclear beta-catenin stimulation ([1]; stimulation, at 2 µM)

CN(C)C(=O)Nc1ccc(Cl)c(Cl)c1
0.5%: nuclear beta-catenin stimulation ([1]; stimulation, at 2 µM)
inactive: nuclear beta-catenin stimulation ([1]; at 10 µM) 3.6% | insulin secretion stimulation [2] -2.3% | viability decrease [3] -3.75% | tube area decrease [4] -17.1% | GLP1 secretion stimulation [5] -0.7% | inhibition of viability [6] -2.8% | viability decrease (inhibition) [7] 11.2% | viability decrease (inhibition) [8] 13.6% | inhibition [9] -8.44%

CC/C(=C(/CC)c1ccc(O)cc1)c1ccc(O)cc1
-0.2%: nuclear beta-catenin stimulation ([1]; stimulation, at 2 µM)
active: viability decrease [3] 90.8% | inhibition of viability [6] 94.3% | viability decrease (inhibition) [7] 97.7% | viability decrease (inhibition) [8] 98.4%
inactive: nuclear beta-catenin stimulation ([1]; at 10 µM) 21.1% | insulin secretion stimulation [2] 0.8% | tube area decrease [4] 20.8% | GLP1 secretion stimulation [5] 16.6% | inhibition [9] 8.9%

CC(=O)Oc1ccc(C(c2ccc(OC(C)=O)cc2)c2ccccn2)cc1
inactive: nuclear beta-catenin stimulation ([1]; at 10 µM) -0.9% | insulin secretion stimulation [2] 2.65% | viability decrease [3] 41.4% | tube area decrease [4] 15.6% | GLP1 secretion stimulation [5] 5.8% | viability decrease (inhibition) [7] -6% | inhibition [9] 4.53%
-2.7%: nuclear beta-catenin stimulation ([1]; stimulation, at 2 µM)
active: inhibition of viability [6] 67.8% | viability decrease (inhibition) [8] 53.5%

CCN(CCCCOC(=O)c1ccc(OC)c(OC)c1)C(C)Cc1ccc(OC)cc1 (stereo not given)
active: insulin secretion stimulation [2] 49.6%
0.5%: nuclear beta-catenin stimulation ([1]; stimulation, at 2 µM)
inactive: nuclear beta-catenin stimulation ([1]; at 10 µM) 0.6% | viability decrease [3] -125% | tube area decrease [4] 23.2% | GLP1 secretion stimulation [5] 0.3% | inhibition of viability [6] 26.7% | viability decrease (inhibition) [7] 20% | viability decrease (inhibition) [8] 8% | inhibition [9] -12.1%

CC1(C)O[C@H]2CC(=O)OC[C@]23[C@H]2CC[C@@]4(C)[C@H](c5ccoc5)OC(=O)[C@H]5O[C@]54[C@]2(C)C(=O)C[C@@H]13
0.6%: nuclear beta-catenin stimulation ([1]; stimulation, at 2 µM)
inactive: nuclear beta-catenin stimulation ([1]; at 10 µM) -0.3% | insulin secretion stimulation [2] 0.05% | viability decrease [3] 2.7% | tube area decrease [4] 16.3% | GLP1 secretion stimulation [5] 2% | inhibition of viability [6] -6.9% | viability decrease (inhibition) [7] -12.1% | viability decrease (inhibition) [8] -9.6% | inhibition [9] 5.47%

CN1[C@@H]2CC[C@H]1CC(OC(=O)C(O)c1ccccc1)C2 (stereo not given in full)
inactive: nuclear beta-catenin stimulation ([1]; at 10 µM) -0.1% | insulin secretion stimulation [2] 3.1% | viability decrease [3] 15% | tube area decrease [4] -13.1% | GLP1 secretion stimulation [5] 1% | inhibition of viability [6] 28% | viability decrease (inhibition) [7] 22.2% | viability decrease (inhibition) [8] -0.2% | inhibition [9] -3.32%
-2.6%: nuclear beta-catenin stimulation ([1]; stimulation, at 2 µM)
